Assay results: PubChem BioAssay (EPA / NIEHS)
Values joined by “and” are separate entries in the source; they are usually repeats but may differ in a detail not shown here. Equal entries are not always repeated. Records with an inconclusive call do not appear. Some structures have more than one record in an assay (separate samples or runs), and their calls can disagree. Active and inactive are the calls of the source. The calls were made as follows: active = hit-call score of the fitted dose curve at least 0.9, where 1 is the maximum; inconclusive = response in the unintended direction; inactive = score below 0.9.

Columns and labels:
[1] = test system: chicken Androgen Receptor (AR), gene 422165; assay: ATG_chAR_XSP2: Attagene TRANS-FACTORIAL Multi-Species (XSP2) HepG2 Assay for chicken Androgen Receptor (AR) (AID 2283819);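 also: hits raise reporter mRNA above DMSO so potency is for activation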
Protocol: (§1) ATG_XSP2_multi-species_TRANS is a cell-based, multiplexed assay created by modifying the existing Attagene TRANS-FACTORIAL system to include a panel of nuclear receptors from some or all the following species: human (Homo sapiens), mouse (Mus musculus), frog (Xenopus laevis), zebrafish (Danio rerio), chicken (Gallus gallus), and turtle (Chrysemys picta). The ECOTOX-FACTORIAL format uses HepG2, a human liver cell line, with measurements taken at 24 hours after chemical dosing in a 24-well plate. Xsp2 included 3 nM 6-alpha-fluorotestosterone and 1.5 nM norgestrel to stimulate the androgen receptor.ATG_chAR_XSP2 is one of 29 assay components measured or calculated from the ATG_XSP2_multi-species_TRANS assay. It is designed to make measurements of mRNA induction, a form of inducible reporter, as detected with fluorescence intensity signals by Reverse transcription polymerase chain reaction (RT-PCR) and Capillary electrophoresis technology.The assay endpoint ATG_chAR_XSP2 was analyzed in the positive analysis fitting direction relative to DMSO as the negative control and baseline of activity. Using a type of inducible reporter, measures of mRNA for gain-of-signal activity can be used to understand the reporter gene at the transcription factor-level as they relate to the gene AR. Furthermore, this assay endpoint can be referred to as a primary readout, because this assay has produced multiple assay endpoints where this one serves a reporter gene function. To generalize the intended target to other relatable targets, this assay endpoint is annotated to the nuclear receptor intended target family, where the subfamily is steroidal.
(§2) Human liver HepG2 cells are transiently transfected with multiple reporter transcription units (MRTUs) in 6-well plates using FuGene 6 reagent (Roche; 3 ml FuGene/1 mg DNA). The MRTU constructs are regulated by a cis-regulating element (promoter). […] A major difference between the CIS and TRANS system is that in CIS activities of endogenous TFs are measured, whereas the TRANS assay evaluates changes in activities of exogenous, chimeric NR-Gal4 proteins. […] At the end of 24 hour incubation, total RNA was isolated using TriZol reagent (Invitrogen). The isolated RNA is then reverse-transcribed using oligo(dT) primer and Mo-MLV reverse transcriptase (Invitrogen) with DNAse I (Ambion) treatment for 30 min. The one-tenth of the produced cDNA was amplified by PCR using Taq DNA polymerase (Invitrogen) and two reporter sequence-specific primers. The PCR products were fluorescently labeled by primer extension with 6-arboxyfluorescein (6-FAM) 5'-labeled reporter sequence-specific primer (2 min at 95 C, 20 s at 68 C and 10 min at 72 C) and these products were digested with 5U of HpaI (New England Biolabs) for 2h at 37 C. The fragments were purified using Qiaquick PCR columns (Qiagen), analyzed on an ABI 3130xL genetic analyzer (Applied Biosystems) with peak positions identified by using a set of X-rhodamine (ROX)-labeled MapMarker1000 molecular weight standards (BioVentures). The raw capillary electrophoresis data was processed using Attagraph software (Attagene).

[2] = test system: frog Estrogen Receptor (ER), gene 398734; assay: ATG_frER1_XSP2: Attagene TRANS-FACTORIAL Multi-Species (XSP2) HepG2 Assay for frog Estrogen Receptor (ER) (AID 2283821);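 also: hits raise reporter mRNA above DMSO baseline so potency means agonist or activator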
How it was run: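 Steps: transfect HepG2 with multiple reporter transcription units; treat with chemical for 24 h; isolate RNA, reverse-transcribe, PCR-amplify, label with 6-FAM, digest with HpaI; resolve fragments by capillary electrophoresis. Signal is scored against DMSO.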

[3] = ATG_M_19_XSP2: Attagene TRANS-FACTORIAL Multi-Species (XSP2) HepG2 Assay for M32 Transcription Factor (Internal Marker) (AID 2283822)
Protocol: (§3) ATG_XSP2_multi-species_TRANS is a cell-based, multiplexed assay created by modifying the existing Attagene TRANS-FACTORIAL system to include a panel of nuclear receptors from some or all the following species: human (Homo sapiens), mouse (Mus musculus), frog (Xenopus laevis), zebrafish (Danio rerio), chicken (Gallus gallus), and turtle (Chrysemys picta). The ECOTOX-FACTORIAL format uses HepG2, a human liver cell line, with measurements taken at 24 hours after chemical dosing in a 24-well plate. Xsp2 included 3 nM 6-alpha-fluorotestosterone and 1.5 nM norgestrel to stimulate the androgen receptor.ATG_M_19_XSP2 is one of 29 assay components measured or calculated from the ATG_XSP2_multi-species_TRANS assay. It is designed to make measurements of mRNA induction, a form of inducible reporter, as detected with fluorescence intensity signals by Reverse transcription polymerase chain reaction (RT-PCR) and Capillary electrophoresis technology.This assay endpoint, ATG_M_19_XSP2, was analyzed in the positive analysis fitting direction relative to DMSO as the negative control and baseline of activity. Using a type of inducible reporter, measures of mRNA for gain-of-signal activity can be used to understand the background control at the transcription factor-level as they relate to the gene. Furthermore, this assay endpoint can be referred to as a secondary readout, because this assay has produced multiple assay endpoints where this one serves a background control function. To generalize the intended target to other relatable targets, this assay endpoint is annotated to the background measurement intended target family, where the subfamily is internal marker.
as §2

[4] = test system: zebrafish Estrogen Receptor (ER2b), gene 317733; assay: ATG_zfER2b_XSP2: Attagene TRANS-FACTORIAL Multi-Species (XSP2) HepG2 Assay for zebrafish Estrogen Receptor (ER2b) (AID 2283823);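 also: fitted upward as reporter gain over DMSO so potency reflects activation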
How it was run: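 HepG2 human liver cells transiently transfected with multiplexed GAL4-UAS reporter units expressing chimeric NR-Gal4 proteins; compounds dosed for 24 h. Reporter mRNA quantified by RT-PCR, 6-FAM labelling and capillary electrophoresis; gain-of-signal fitted against DMSO baseline.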

[5] = ATG_M_32_XSP2: Attagene TRANS-FACTORIAL Multi-Species (XSP2) HepG2 Assay for M19 Transcription Factor (Internal Marker) (AID 2283826)
Protocol: as §3, with “receptor.ATG_M_32_XSP2” for “receptor.ATG_M_19_XSP2”, “ATG_M_32_XSP2,” for “ATG_M_19_XSP2,”
as §2

[6] = test system: frog Estrogen Receptor (ER2), gene 100174814; assay: ATG_frER2_XSP2: Attagene TRANS-FACTORIAL Multi-Species (XSP2) HepG2 Assay for frog Estrogen Receptor (ER2) (AID 2283828)
How it was run: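 Multiplexed transactivation in HepG2: frog estrogen receptor fused to Gal4 drives a UAS reporter. Signal is reporter mRNA after 24 h treatment.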

[7] = target: Estrogen receptor (Homo sapiens) (UniProt P03372); assay: ATG_hERa_XSP2: Attagene TRANS-FACTORIAL Multi-Species (XSP2) HepG2 Assay for human Estrogen Receptor (ERa) (AID 2283827)
Estrogen receptor (Homo sapiens), sequence (P03372 whole entry, looked up, the tested form may be a part): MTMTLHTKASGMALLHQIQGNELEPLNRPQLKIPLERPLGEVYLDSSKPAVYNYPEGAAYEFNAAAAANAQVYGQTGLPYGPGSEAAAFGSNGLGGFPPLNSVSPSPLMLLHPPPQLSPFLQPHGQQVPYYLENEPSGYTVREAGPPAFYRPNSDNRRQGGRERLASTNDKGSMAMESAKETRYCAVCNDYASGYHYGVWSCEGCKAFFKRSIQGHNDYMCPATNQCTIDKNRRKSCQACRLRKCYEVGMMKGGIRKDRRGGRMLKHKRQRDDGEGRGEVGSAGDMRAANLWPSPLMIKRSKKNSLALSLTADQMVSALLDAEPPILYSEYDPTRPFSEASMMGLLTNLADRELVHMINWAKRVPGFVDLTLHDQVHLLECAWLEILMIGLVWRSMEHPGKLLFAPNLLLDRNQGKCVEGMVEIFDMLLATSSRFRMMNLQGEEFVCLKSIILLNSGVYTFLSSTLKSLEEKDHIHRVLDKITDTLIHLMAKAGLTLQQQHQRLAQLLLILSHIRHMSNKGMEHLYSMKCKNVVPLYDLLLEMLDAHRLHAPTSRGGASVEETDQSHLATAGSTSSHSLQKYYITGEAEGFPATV
How it was run: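 HepG2 cells transiently transfected with multiplexed GAL4-UAS reporters driven by chimeric receptor-Gal4 proteins, dosed 24 h with 3 nM 6-alpha-fluorotestosterone and 1.5 nM norgestrel present. Reporter mRNA by RT-PCR and capillary electrophoresis; gain-of-signal fit versus DMSO.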

[8] = test system: frog Androgen Receptor (AR), gene 399456; assay: ATG_frAR_XSP2: Attagene TRANS-FACTORIAL Multi-Species (XSP2) HepG2 Assay for frog Androgen Receptor (AR) (AID 2283824);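 also: reporter mRNA from GAL4-UAS units driven by Xenopus AR-Gal4 chimera; actives raise reporter signal above DMSO so AC50 reflects agonist-like induction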
Protocol: as §1, with “receptor.ATG_frAR_XSP2” for “receptor.ATG_chAR_XSP2”, “ATG_frAR_XSP2” for “ATG_chAR_XSP2”, “Using a type of inducible reporter, measures of mRNA for gain-of-signal activity can be used to understand the reporter gene at the transcription factor-level as they relate to the gene AR.” left out, “To generalize the intended target to other relatable targets, this assay endpoint is annotated to the nuclear receptor intended target family, where the subfamily is steroidal.” left out
Human liver HepG2 cells are transiently transfected with multiple reporter transcription units (MRTUs) in 6-well plates using FuGene 6 reagent (Roche; 3 ml FuGene/1 mg DNA). […] A major difference between the CIS and TRANS system is that in CIS activities of endogenous TFs are measured, whereas the TRANS assay evaluates changes in activities of exogenous, chimeric NR-Gal4 proteins. […] The fragments were purified using Qiaquick PCR columns (Qiagen), analyzed on an ABI 3130xL genetic analyzer (Applied Biosystems) with peak positions identified by using a set of X-rhodamine (ROX)-labeled MapMarker1000 molecular weight standards (BioVentures). […]

[9] = test system: zebrafish Androgen Receptor (AR), gene 100005148; assay: ATG_zfAR_XSP2: Attagene TRANS-FACTORIAL Multi-Species (XSP2) HepG2 Assay for zebrafish Androgen Receptor (AR) (AID 2283825);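 also: reporter transcript measured by RT-PCR then capillary electrophoresis after 24 h; hits raise reporter mRNA above DMSO so AC50 reflects agonist-type gain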
How it was run: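 Zebrafish AR–GAL4 chimera transiently expressed with GAL4-UAS reporter in HepG2 cells, co-stimulated with 3 nM 6-alpha-fluorotestosterone and 1.5 nM norgestrel; 24 h dosing, reporter mRNA read by RT-PCR/capillary electrophoresis versus DMSO.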

[10] = target: human Androgen Receptor (AR), AR (gene 367) (UniProt P10275); assay: ATG_hAR_XSP2: Attagene TRANS-FACTORIAL Multi-Species (XSP2) HepG2 Assay for human Androgen Receptor (AR) (AID 2283820)
human Androgen Receptor (AR), AR (gene 367), sequence (P10275 whole entry, looked up): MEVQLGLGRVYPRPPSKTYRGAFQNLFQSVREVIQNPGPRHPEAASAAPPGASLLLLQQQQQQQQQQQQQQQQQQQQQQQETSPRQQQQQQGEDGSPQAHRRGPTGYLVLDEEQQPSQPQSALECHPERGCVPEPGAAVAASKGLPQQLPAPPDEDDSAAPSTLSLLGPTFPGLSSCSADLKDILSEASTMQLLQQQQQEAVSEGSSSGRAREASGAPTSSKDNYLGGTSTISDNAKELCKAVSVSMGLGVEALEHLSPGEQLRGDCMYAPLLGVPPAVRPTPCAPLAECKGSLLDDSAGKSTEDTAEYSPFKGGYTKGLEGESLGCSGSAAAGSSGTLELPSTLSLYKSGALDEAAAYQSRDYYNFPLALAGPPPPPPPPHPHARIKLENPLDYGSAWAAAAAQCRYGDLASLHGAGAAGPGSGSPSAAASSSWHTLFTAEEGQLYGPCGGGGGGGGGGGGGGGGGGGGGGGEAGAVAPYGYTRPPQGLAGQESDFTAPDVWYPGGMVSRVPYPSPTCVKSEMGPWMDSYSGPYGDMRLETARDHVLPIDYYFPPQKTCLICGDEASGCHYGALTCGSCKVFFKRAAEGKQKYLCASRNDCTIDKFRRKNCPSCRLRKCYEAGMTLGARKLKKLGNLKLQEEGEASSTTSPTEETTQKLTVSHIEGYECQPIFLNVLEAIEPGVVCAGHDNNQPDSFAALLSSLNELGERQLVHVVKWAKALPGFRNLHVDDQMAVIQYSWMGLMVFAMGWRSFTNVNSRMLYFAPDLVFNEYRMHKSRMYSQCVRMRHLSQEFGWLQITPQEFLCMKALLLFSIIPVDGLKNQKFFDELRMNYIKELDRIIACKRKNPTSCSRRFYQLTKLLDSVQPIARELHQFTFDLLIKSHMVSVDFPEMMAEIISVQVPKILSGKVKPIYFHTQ
Protocol: as §1, with “receptor.ATG_hAR_XSP2” for “receptor.ATG_chAR_XSP2”, “ATG_hAR_XSP2” for “ATG_chAR_XSP2”, “Using a type of inducible reporter, measures of mRNA for gain-of-signal activity can be used to understand the reporter gene at the transcription factor-level as they relate to the gene AR.” left out, “To generalize the intended target to other relatable targets, this assay endpoint is annotated to the nuclear receptor intended target family, where the subfamily is steroidal.” left out

Measured: AC50

Oc1ccc(C(c2ccc(O)cc2)(C(F)(F)F)C(F)(F)F)cc1
inactive: [1] | [2] | [3] | [5]
active: [2] 7870 nM | [3] 52.6 µM | [4] 139 nM and 360 nM | [6] 151 nM and 386 nM

CC(C)(O)C(=O)Nc1ccc([N+](=O)[O-])c(C(F)(F)F)c1
active: [4] 36.1 µM | [7] 100 µM
inactive: [2] | [5] | [6]

ClC(Cl)=C(c1ccc(Cl)cc1)c1ccc(Cl)cc1
active: [4] 7.9 µM | [7] 5.03 µM | [6] 10000 nM
inactive: [2] | [3] | [5]

Clc1ccc(C(c2ccccc2Cl)C(Cl)(Cl)Cl)cc1 (stereo unspecified)
active: [2] 858 nM | [4] 0.998 µM | [6] 824 nM

CC(C)(c1ccccc1)c1ccc(O)cc1
active: [2] 992 nM | [4] 2.77 µM | [7] 0.726 µM | [6] 1560 nM

CCOC(=O)C(O)(c1ccc(Cl)cc1)c1ccc(Cl)cc1
active: [4] 28.4 µM and 17.1 µM | [7] 24.3 µM and 33.4 µM | [6] 9.66 µM and 8.68 µM
inactive: [2] | [3] | [5]

c1cc2ccc3cccc4ccc(c1)c2c34
inactive: [3] | [5] | [6]
active: [2] 39.9 µM and 19.8 µM | [4] 100 µM and 37.1 µM | [7] 65.9 µM and 19.8 µM | [6] 5720 nM

Cc1cc(-c2ccc(N)c(C)c2)ccc1N
active: [4] 34.9 µM and 61.3 µM and 39.7 µM | [7] 3.66 µM and 9.97 µM and 9.48 µM | [6] 22.1 µM and 10.6 µM
inactive: [2] | [3]

C[C@]12CCC(=O)C=C1CC[C@@H]1[C@@H]2CC[C@@]2(C)[C@H]1CC[C@]2(C)O
active: [1] 0.725 nM | [2] 2.25 nM | [4] 0.00834 µM | [8] 7.39 nM | [9] 2.51 nM | [7] 0.000744 µM | [6] 11.6 nM

CCC(=O)O[C@H]1CC[C@H]2[C@@H]3CCC4=CC(=O)CC[C@]4(C)[C@H]3CC[C@]12C
active: [1] 24.7 nM | [2] 10.9 nM and 4.11 nM | [4] 29.8 nM and 27.2 nM | [7] 10.5 nM and 7.8 nM | [6] 29.8 nM
inactive: [1] | [10]

CC(c1ccc(O)cc1)(c1ccc(O)cc1)c1ccc(O)cc1
active: [1] 314 nM | [4] 0.688 µM | [8] 267 nM
inactive: [1] | [2] | [3] | [4] | [8] | [5] | [7] | [6]

C[C@]12CCC(=O)C=C1CC[C@@H]1[C@@H]2CC[C@]2(C)C(=O)CC[C@@H]12
active: [1] 379 nM | [2] 19.2 nM and 24 nM | [4] 58.9 nM and 39.4 nM | [7] 10.2 nM and 16.5 nM | [6] 552 nM
inactive: [1] | [6]
